Bioassay records: PubChem BioAssay, National Center for Advancing Translational Sciences (NCATS)
KB-V1 cytotox – kills drug-selected multidrug resistant KB-V1 cells; KB-V1 MDR cells viability, CellTiter-Glo, 72 h; actives 3.4% (n = 400,000); Potency, µM (series often up to 46.1 µM), usual class: cytotoxic; note: potency is the fitted concentration of half-maximal effect; nearly all actives have a fitted effect of over 60% in size
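Potencies derive from concentration-effect curves fitted to normalized luminescence (CellTiter-Glo) of KB-V1 cells treated for 72 h at 37 degrees C in phenol-red-free DMEM containing 10% FBS.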
KB-3-1 cytotox – KB-3-1 parental cell cytotoxicity. Potency, µM (doses to about 46.1 µM), usual class: cytotoxic. actives 1.4% (n = 400,000). KB-3-1 viability, CellTiter-Glo ATP luminescence, 72 h; note: potency is the fitted concentration of half-maximal effect; nearly all actives have a fitted effect of over 60% in size
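Using CellTiter-Glo luminescence, growth of non-resistant KB-3-1 adenocarcinoma cells is assessed 72 h after pin-tool compound addition at 37 °C. Normalized responses across the concentration series yield fitted curves.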
IL-1B inflam inh – inhibitors of inflammasome signaling (IL-1 beta secretion) | THP-1 LPS/ATP IL-1B secretion, AlphaLISA, 16 h; hits give low values | activity change, % at 57.5 µM | actives 4.7% (n = 360,000) | AID 743279; in the data active = activity change below about -50%; inconclusive = mostly about -30% to -49%
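Secreted IL-1B measured by AlphaLISA bead assay after 16 h compound exposure of THP-1 cells; compounds (final up to 57.5 uM) added 1 h before LPS (250 ng/mL) and ATP (1.25 mM) stimulation; lower signal means less secretion.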
HT1080 IDH1KD tx – toxicity to HT-1080 IDH1 knockdown cells (counter line). actives 2% (n = 360,000). Potency, µM (titrated, usually from 46.1 µM), without a hit: top-dose activity, negative = toxicity, hits mostly cytotoxic. HT-1080 IDH1 knockdown viability, ATP luminescence, 48 h;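 note: potency is the fitted concentration of half-maximal effect; 0% = DMSO wells and -100% = cell-free medium wells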
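Knockdown cells (IDH1KD HT-1080) received compounds 2 h after plating at 750 cells/well and were kept 48 h at 37 °C in 5% FBS RPMI. A CellTiter-Glo luminescence read gave % activity for curve fitting.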
HT1080-NT tox – kills 2HG-producing HT-1080-NT fibrosarcoma cells | HT-1080-NT fibrosarcoma viability, CellTiter-Glo ATP luminescence, 48 h | Potency, µM (doses to about 46.1 µM), without a hit: at the top dose activity, negative = less viability, most hits filed as cytotoxic | actives 1.6% (n = 360,000) | AID 686970;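 note: NT is the 2HG producing partner of a matched IDH1 knockdown line; potency is the fitted concentration of half-maximal effect; 0% = DMSO-treated cells and -100% = media-only wells without cells; nearly all actives have a fitted effect of over 55% in size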
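Toxicity toward the 2HG-producing NT line was scored as %Activity, normalised to DMSO and no-cell wells, from CellTiter-Glo luminescence after 48 hours' treatment.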
Numbers without * were called inactive; i = inactive; ? = inconclusive; · = no result shown; [ ] = remark or other dose. Compounds with a hit are over-represented: about 8.8% of the library has one in this group of screens. Unless noted, calls come from the whole dose curve; as a rule, active = well fitted curve in the direction sought with a large enough effect; inconclusive = small, poorly fitted or top-dose-only effect, or another doubt; inactive = no such curve, though single readings can be large; an effect the other way counts as inactive or inconclusive. Unless noted, % is set by controls: 0 for no effect and ±100 for the full control effect.

SMILES | KB-V1 cytotox | KB-3-1 cytotox | IL-1B inflam inh | HT1080 IDH1KD tx | HT1080-NT tox
COc1ccc(NC(=O)CC2C(=O)N(C)C(=S)N2CCc2ccccc2)cc1 (stereo not drawn) | 10.3µM* | ? | -23.0 | -10.7% | -8.3%
O=C1NC[C@@H](CCCCN2C[C@H](Cc3ccccc3)N(CCC3CCCCC3)C(=O)C2=O)N(CCc2ccc(O)cc2)C1=O | i | ? | -59.0* | 1.0% | -9.7%
CCc1cc(SC#N)cc(C)c1N | i | i | -92.6* | -16.7% | 6.2%
COc1ccc(CCNC(=S)N2CCC(Cc3ccccc3)CC2)cc1OC | 14.6µM* | ? | -8.4 | -23.0% | -18.6%
COc1cc(/C=C2\COC/C(=C\c3ccc(O)c(OC)c3)C2=O)ccc1O | i | i | -100.3* | ? | ?
COc1cc(OC)cc(C(=O)NC(C)c2ccc(Br)cc2)c1 (stereo not drawn) | i | i | 0.2 | -17.6% | -4.8%
COc1ccccc1NC(=O)C1=C(C)NC(SCC(=O)Nc2ccc(C(=O)O)cc2)=C(C#N)C1c1cccs1 (stereo not drawn) | i | i | 26.3 | -10.1% | -4.8%
CCc1ccc(C(=O)NC2=NC(c3ccccc3F)CC(=O)N2)cc1 (stereo not drawn) | i | i | · | · | ·
COc1ccc(C(c2nnnn2C(C)C)N2CCN(C(=O)c3ccco3)CC2)cc1 (stereo not drawn) | i | i | -12.1 | 8.8% | 7.0%
COCCNC(=O)CCC1CCN(Cc2cccc(Oc3ccccc3)c2)CC1 | i | i | 2.8 | -1.4% | -5.5%
O=[N+]([O-])c1ccc(C=CC=Cc2ccccc2)cc1 | i | i | -26.3 | 15.2% | 10.9%
CCn1c(SCC(=O)Nc2sccc2C(N)=O)nnc1C1CC1 | i | ? | 0.0 | -4.4% | 1.1%
CN1C[C@@H]2[C@@H]3C(=O)N(Cc4ccccc4)C(=O)[C@@H]3[C@](Cc3ccccc3)(C1=O)N2C(=O)c1ccc(Br)cc1 | ? | i | -9.5 | -1.7% | 4.6%
COc1ccc(C)cc1NS(=O)(=O)c1ccc(-c2cnc(C3CC3)o2)cc1 | ? | 0.206µM* | 55.6 | 0.0073µM* | ?
COCCCn1c(=O)/c(=C\c2ccccc2OC(F)F)s/c1=C(/C#N)C(=O)N1CCOCC1 | ? | i | -68.7* | 7.6% | 6.6%
COc1ccc(N2C(=O)CC(Sc3nc(C)c4c(n3)CCCC4)C2=O)cc1 (stereo not drawn) | ? | ? | 51.8 | ? | 14.6µM*
Cc1oc(C)c2c(=O)cc(-c3ccc4c(c3)OCO4)cc(OC(=O)c3ccccc3Br)c12 | i | i | · | · | ·
CC[C@H](C)C(=O)O[C@H]1C[C@@H](C)C=C2C=C[C@H](C)[C@H](CC[C@@H]3C[C@@H](O)CC(=O)O3)[C@H]21 | ? | i | 3.0 | 20.6µM* | 18.4µM*
CCC1CCCCN1S(=O)(=O)c1cc2c3c(c1)CC(=O)N3CCC2 (stereo not drawn) | i | i | · | · | ·
Cc1noc(C)c1CN1C(=O)c2ccccc2C1=O | ? | i | -0.8 | 2.0% | 8.9%
CCC(=O)NNC(=S)NC(=O)c1ccc(C)cc1 | ? | ? | -60.7* | -24.6% | -4.0%
COc1ccc(CN(C(=O)c2nsc(Cl)c2Cl)C(C(=O)NC2CCCCC2)c2ccc(OC)cc2)cc1 (stereo not drawn) | 20.6µM* | i | -21.1 | ? | ?
Oc1ccc(Nc2nc(-c3ccccc3F)nc3ccccc23)cc1 | i | i | 0.0 | -3.0% | -10.2%
Cc1ccc2c(c1)[C@H]1[C@H](CO2)[C@H](c2ccccc2)[C@]2(C)C(=O)Nc3cc(F)ccc3C(=O)N12 | ? | ? | ? | 8.2µM* | ?
CCOc1cc2[nH]c(=O)n(CCCCC(=O)N3CCN(c4ccccc4)CC3)c(=O)c2cc1OCC | i | i | · | · | ·
COc1ccc(CNC(=O)C/C(C)=N/NC(=O)c2ccc(OC)cc2OC)cc1 | i | i | -55.3* | 3.4% | -4.9%
COc1cc(Nc2nc3ccc(Cl)cc3nc2-n2nc(C)cc2C)cc(OC)c1 | i | i | · | · | ·
